Legend:
Test in all cases: log2 ratio of Biotin-Ahx-Ub-VS probe labelling (fragment/DMSO); higher = less target engagement (more negative = stronger competition), active = hit call of the paper (q ≤ 0.05, log2 ratio ≤ -1)
Details in all cases: compound concentration: 200 uM; treatment time: 3 h
UniProt O00507 = target: UniProt O00507
Procedure, shortened: (§1)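 HEK293T lysate (495 µg per sample, in Tris/CHAPS/IGEPAL buffer with protease inhibitors) was exposed in triplicate for 3 h to fragment at 200 µM or to vehicle, then to Biotin-Ahx-Ub-VS at 0.5 µM final for 1 h. Labelled DUBs were enriched on NeutrAvidin, digested with LysC and trypsin, and analysed by diaPASEF LC-MS/MS. Spectronaut label-free quantities were normalised to the global median, and values are average log2 ratios of fragment over vehicle from an unpaired t-test. Only proteins with ≥2 unique peptides were used.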

UniProt P51784 = target: UniProt P51784
Procedure, shortened: as §1

UniProt Q5T2D3 = target: T1, UniProt Q5T2D3
T1 sequence (whole entry): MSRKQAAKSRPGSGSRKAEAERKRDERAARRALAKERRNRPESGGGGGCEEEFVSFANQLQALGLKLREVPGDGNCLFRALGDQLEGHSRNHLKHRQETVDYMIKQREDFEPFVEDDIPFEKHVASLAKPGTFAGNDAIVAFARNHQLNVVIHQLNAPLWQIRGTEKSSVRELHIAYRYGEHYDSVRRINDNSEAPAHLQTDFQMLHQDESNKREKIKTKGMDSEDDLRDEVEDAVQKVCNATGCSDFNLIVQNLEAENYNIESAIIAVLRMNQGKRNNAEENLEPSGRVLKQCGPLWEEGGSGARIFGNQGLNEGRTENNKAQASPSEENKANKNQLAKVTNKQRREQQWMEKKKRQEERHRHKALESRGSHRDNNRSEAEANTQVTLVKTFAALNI
Procedure, shortened: as §1

UniProt Q8TE49 = target: T2, UniProt Q8TE49
T2 sequence (whole entry): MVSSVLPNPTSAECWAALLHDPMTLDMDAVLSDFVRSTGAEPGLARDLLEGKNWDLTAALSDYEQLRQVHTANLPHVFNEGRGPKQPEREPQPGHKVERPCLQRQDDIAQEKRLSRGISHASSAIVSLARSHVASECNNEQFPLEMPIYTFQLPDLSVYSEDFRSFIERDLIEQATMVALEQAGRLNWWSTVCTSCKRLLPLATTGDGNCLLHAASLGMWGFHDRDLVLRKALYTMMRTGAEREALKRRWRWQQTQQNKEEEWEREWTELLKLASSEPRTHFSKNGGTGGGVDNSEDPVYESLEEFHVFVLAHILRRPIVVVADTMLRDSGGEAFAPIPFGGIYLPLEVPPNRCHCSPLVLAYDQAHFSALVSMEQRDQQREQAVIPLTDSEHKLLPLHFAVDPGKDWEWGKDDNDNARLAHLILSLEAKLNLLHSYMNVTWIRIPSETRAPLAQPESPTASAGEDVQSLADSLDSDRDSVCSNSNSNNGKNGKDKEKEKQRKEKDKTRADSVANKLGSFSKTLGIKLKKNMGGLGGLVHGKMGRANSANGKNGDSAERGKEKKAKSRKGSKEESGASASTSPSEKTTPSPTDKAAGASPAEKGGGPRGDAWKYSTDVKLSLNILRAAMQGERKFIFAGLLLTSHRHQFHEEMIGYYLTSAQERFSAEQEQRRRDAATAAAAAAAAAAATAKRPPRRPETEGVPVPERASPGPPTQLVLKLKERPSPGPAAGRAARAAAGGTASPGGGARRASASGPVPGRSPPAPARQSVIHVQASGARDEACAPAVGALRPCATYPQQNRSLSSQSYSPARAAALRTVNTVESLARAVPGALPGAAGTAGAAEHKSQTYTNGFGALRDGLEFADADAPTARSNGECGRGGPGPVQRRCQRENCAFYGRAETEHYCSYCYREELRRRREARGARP
Procedure, shortened: as §1

UniProt Q9P2H5 = target: T3, UniProt Q9P2H5
T3 sequence (whole entry): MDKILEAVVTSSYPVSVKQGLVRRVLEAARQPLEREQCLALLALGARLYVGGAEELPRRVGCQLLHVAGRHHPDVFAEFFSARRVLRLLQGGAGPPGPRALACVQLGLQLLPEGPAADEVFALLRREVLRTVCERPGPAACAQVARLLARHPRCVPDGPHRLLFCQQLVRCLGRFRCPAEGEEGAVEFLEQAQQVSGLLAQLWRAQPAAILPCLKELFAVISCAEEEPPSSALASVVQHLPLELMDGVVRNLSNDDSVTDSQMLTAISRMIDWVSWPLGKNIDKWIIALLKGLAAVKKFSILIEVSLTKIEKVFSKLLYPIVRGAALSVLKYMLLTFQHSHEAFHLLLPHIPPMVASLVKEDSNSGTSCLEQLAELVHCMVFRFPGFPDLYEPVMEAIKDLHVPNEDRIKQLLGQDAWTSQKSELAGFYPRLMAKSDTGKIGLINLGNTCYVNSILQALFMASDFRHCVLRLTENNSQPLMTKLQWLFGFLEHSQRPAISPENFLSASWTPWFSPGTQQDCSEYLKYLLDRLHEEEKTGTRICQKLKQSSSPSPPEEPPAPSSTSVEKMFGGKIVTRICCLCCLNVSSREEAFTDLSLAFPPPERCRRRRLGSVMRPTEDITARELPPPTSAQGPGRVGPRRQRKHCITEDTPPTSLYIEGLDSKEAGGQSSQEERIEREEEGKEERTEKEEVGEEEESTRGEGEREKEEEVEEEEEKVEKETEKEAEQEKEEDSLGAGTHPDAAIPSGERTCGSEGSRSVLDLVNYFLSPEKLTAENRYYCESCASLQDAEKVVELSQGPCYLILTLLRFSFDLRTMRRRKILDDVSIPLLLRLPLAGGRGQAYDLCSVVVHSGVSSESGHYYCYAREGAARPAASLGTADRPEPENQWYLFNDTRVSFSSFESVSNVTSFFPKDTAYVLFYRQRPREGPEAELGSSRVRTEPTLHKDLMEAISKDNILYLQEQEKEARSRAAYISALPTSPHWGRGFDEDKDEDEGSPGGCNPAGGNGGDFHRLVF
Procedure, shortened: as §1

UniProt Q9UGI0 = target: T4, UniProt Q9UGI0
T4 sequence (whole entry): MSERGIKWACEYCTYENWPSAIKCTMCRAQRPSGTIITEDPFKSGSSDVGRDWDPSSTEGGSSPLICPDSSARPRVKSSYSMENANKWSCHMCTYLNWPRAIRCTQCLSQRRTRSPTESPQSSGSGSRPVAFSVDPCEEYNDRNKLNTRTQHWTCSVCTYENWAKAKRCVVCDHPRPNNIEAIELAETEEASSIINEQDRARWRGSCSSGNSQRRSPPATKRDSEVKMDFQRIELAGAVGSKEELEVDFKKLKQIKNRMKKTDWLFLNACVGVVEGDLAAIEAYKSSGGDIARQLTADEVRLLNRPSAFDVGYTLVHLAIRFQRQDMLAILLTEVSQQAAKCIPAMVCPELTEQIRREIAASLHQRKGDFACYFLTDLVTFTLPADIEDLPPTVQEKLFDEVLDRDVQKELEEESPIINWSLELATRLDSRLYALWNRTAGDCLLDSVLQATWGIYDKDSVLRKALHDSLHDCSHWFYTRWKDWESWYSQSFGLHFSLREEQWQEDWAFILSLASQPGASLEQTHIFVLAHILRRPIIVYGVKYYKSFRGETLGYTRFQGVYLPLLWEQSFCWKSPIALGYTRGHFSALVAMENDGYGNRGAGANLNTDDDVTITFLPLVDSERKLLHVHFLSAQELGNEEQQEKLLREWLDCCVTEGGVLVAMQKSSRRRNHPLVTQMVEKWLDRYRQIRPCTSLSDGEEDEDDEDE
Procedure, shortened: as §1

YOD1 = target: T5, YOD1 (UniProt Q5VVQ6)
T5 sequence (whole entry): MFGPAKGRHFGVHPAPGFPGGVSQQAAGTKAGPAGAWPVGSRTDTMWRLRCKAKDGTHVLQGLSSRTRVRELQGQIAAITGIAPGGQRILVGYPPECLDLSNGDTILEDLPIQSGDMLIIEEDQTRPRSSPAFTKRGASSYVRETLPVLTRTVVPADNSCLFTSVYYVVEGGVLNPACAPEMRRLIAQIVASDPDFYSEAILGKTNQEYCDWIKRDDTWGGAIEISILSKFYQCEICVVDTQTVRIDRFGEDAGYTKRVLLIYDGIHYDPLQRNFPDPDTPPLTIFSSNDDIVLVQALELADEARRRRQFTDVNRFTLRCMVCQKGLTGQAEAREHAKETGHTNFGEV
Procedure, shortened: as §1

Measured: log2 ratio of Biotin-Ahx-Ub-VS probe labelling

Sequence of UniProt P51784 (P51784 whole entry): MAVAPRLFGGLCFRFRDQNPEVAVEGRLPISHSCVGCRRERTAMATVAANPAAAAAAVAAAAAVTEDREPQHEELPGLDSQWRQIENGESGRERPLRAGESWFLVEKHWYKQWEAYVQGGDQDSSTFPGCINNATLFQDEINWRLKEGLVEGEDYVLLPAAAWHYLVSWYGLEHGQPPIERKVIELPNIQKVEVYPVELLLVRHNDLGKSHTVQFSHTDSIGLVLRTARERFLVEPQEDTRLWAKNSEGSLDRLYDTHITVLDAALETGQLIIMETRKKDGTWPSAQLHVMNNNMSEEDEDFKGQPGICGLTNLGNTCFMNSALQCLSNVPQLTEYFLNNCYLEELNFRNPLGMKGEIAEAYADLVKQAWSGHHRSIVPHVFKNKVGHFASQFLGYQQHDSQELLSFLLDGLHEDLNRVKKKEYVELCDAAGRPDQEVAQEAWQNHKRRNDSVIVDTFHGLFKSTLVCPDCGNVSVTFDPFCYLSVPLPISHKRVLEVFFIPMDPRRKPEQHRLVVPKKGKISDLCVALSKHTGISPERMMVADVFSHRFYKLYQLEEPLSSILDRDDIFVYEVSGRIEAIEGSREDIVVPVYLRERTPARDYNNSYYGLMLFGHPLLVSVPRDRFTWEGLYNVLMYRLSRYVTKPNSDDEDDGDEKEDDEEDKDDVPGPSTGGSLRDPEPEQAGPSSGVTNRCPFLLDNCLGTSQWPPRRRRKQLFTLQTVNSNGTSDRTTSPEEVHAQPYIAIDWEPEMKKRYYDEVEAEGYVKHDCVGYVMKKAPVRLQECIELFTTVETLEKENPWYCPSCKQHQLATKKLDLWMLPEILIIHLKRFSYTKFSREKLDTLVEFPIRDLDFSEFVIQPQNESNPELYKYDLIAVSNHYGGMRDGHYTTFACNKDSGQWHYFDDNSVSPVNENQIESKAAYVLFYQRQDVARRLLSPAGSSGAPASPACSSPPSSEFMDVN
Sequence of UniProt O00507 (O00507 whole entry, the tested form may be a part): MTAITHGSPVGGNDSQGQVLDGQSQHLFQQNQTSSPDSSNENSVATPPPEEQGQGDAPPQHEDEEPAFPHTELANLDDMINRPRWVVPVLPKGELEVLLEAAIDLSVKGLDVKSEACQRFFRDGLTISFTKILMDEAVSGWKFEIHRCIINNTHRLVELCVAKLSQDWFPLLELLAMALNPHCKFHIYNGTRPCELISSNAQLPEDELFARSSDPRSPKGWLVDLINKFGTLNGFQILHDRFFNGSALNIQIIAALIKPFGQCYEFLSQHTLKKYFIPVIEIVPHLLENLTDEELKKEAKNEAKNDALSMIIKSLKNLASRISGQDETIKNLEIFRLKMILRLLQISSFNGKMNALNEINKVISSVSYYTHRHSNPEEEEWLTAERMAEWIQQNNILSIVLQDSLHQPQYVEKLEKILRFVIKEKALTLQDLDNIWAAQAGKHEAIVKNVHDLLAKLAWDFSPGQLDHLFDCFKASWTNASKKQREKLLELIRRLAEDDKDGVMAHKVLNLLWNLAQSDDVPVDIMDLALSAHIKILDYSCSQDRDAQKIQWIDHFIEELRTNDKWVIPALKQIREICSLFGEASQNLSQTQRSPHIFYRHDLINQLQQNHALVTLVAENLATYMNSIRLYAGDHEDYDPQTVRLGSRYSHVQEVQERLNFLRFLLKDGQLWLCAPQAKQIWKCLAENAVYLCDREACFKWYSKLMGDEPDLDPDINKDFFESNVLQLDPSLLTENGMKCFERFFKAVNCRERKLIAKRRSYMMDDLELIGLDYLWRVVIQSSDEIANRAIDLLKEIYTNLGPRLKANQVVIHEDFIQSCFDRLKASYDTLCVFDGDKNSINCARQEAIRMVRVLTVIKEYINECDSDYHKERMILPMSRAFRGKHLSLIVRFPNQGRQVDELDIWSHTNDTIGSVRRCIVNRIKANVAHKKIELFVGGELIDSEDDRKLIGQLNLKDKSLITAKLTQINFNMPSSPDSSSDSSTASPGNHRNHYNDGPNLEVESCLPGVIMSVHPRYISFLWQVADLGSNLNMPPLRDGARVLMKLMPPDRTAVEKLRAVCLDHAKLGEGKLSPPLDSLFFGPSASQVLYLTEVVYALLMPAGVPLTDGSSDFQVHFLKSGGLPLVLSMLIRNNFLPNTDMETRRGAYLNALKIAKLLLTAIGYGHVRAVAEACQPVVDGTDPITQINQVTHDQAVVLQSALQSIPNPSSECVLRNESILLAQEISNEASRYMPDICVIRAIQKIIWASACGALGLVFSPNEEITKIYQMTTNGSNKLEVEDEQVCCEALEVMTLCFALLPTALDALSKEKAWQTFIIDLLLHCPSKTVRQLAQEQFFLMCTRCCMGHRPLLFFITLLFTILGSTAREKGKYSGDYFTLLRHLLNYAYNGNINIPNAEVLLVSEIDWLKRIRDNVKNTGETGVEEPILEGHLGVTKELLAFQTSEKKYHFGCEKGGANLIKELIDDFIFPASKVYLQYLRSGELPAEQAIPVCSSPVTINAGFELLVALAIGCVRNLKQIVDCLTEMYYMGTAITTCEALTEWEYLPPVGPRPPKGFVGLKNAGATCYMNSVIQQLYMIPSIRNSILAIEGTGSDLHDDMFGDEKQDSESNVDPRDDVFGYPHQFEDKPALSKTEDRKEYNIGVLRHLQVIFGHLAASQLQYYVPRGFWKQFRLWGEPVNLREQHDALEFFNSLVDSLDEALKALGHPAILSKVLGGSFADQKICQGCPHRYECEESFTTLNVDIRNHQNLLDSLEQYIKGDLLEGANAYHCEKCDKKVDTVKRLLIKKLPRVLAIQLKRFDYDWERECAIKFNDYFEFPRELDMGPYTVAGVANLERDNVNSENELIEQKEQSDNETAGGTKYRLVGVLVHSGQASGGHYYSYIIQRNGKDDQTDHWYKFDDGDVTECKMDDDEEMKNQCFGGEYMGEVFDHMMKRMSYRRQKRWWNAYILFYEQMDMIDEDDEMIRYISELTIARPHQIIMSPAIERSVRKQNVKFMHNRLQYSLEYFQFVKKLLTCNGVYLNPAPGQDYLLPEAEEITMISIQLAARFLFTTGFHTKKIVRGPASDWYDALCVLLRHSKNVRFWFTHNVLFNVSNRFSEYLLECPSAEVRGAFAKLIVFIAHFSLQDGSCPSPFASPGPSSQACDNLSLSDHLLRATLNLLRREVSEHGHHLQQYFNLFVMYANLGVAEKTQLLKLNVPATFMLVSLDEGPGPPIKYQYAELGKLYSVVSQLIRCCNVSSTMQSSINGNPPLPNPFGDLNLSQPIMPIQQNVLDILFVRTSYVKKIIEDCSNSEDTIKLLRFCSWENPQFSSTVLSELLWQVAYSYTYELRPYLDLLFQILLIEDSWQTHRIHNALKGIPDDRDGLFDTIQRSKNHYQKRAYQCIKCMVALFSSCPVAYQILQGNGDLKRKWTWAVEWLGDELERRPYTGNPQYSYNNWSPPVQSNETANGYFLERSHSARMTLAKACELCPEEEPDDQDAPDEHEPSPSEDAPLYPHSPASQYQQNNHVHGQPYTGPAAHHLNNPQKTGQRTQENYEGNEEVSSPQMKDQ

O=C(CCl)Nc1cc2c(cc1Cl)OCCCO2
inactive: UniProt O00507 0.443 | UniProt P51784 0.0196 | UniProt Q5T2D3 0.0208 | UniProt Q8TE49 -0.506 | UniProt Q9P2H5 -0.0168 | UniProt Q9UGI0 -0.0467 | YOD1 0.361

Cc1cccc(N(CCC#N)C(=O)CCl)c1C
inactive: UniProt O00507 0.294 | UniProt P51784 0.0536 | UniProt Q5T2D3 -0.0559 | UniProt Q9P2H5 -0.386 | UniProt Q9UGI0 -0.934 | YOD1 0.144
active: UniProt Q8TE49 -1.26

O=C(CCl)NC1CCC2(CC1)OCCO2
inactive: UniProt O00507 -0.379 | UniProt P51784 -0.104 | UniProt Q5T2D3 -0.473 | UniProt Q8TE49 -0.565 | UniProt Q9P2H5 -0.399 | UniProt Q9UGI0 -0.544 | YOD1 -0.297

Cc1cc(NC(=O)CCl)n(-c2ccccc2)n1
inactive: UniProt O00507 0.159 | UniProt P51784 -0.0134 | UniProt Q5T2D3 0.000838 | UniProt Q8TE49 -0.548 | UniProt Q9P2H5 -0.36 | UniProt Q9UGI0 -0.672 | YOD1 0.179

Cl.O=C(CCl)N[C@H]1C[C@@H](n2cccn2)C1
inactive: UniProt O00507 -0.599 | UniProt P51784 0.0814 | UniProt Q5T2D3 0.0298 | UniProt Q8TE49 -0.369 | UniProt Q9P2H5 0.122 | UniProt Q9UGI0 -0.284 | YOD1 -0.324

Cc1nc(CNC(=O)CCl)c2ccccn12.Cl
inactive: UniProt O00507 0.444 | UniProt P51784 -0.0444 | UniProt Q5T2D3 -0.454 | UniProt Q8TE49 -0.499 | UniProt Q9P2H5 -0.818 | UniProt Q9UGI0 -0.311 | YOD1 0.114

CS(=O)(=O)c1ccc(NC(=O)CCl)cc1
inactive: UniProt O00507 -0.0176 | UniProt P51784 -0.0206 | UniProt Q5T2D3 -0.139 | UniProt Q8TE49 -0.443 | UniProt Q9P2H5 -0.192 | UniProt Q9UGI0 -0.87 | YOD1 0.0991

Cc1ccc(C)c(Oc2ccc(CNC(=O)CCl)cn2)c1.Cl
inactive: UniProt O00507 -0.379 | UniProt P51784 -0.367 | UniProt Q5T2D3 -0.187 | UniProt Q8TE49 -0.677 | UniProt Q9P2H5 -0.375 | UniProt Q9UGI0 -0.886 | YOD1 -0.149

Cl.O=C(CN1CCN(C(=O)CCl)CC1)Nc1ccc(F)cc1
inactive: UniProt O00507 0.543 | UniProt P51784 0.0839 | UniProt Q5T2D3 -0.013 | UniProt Q8TE49 -0.19 | UniProt Q9P2H5 -0.164 | UniProt Q9UGI0 -0.166 | YOD1 0.204
